For eight compounds, z-score and composite z-score results are on record in PubChem BioAssay.

Active and inactive are the calls of the source.

Test [1] can be described thus: optical density shifts of acrAB sulA E. coli – strain DRC41, OD650, 48 h, E. coli filamentation inducer project, primary screen (AID 1152).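 Also: E. coli MC1000 strain DRC41 lacking acrAB efflux pump and sulA.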 Conditions: higher = more signal, called active from +8 up or from −8 down.
Test [2] is described as follows: probe aLefty1 binding on compound microarray – biochemical, small-molecule microarray, 635/667 nm fluorescence, primary screen (AID 1153).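 Also: score merges spot fluorescence with signal-to-noise ratio from the scanned slide images.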 Conditions: higher = more signal.
The nature of test [3]: plasmodial surface anion channel blockers, osmotic lysis – cell-based, P. falciparum Indochina, OD700, 1 h, primary screen (AID 1154). As to conditions: P. falciparum Indochina infected RBC osmotic lysis, higher = more signal, called active from +8 up or from −8 down.
A short description of test [4]: plasmodial surface anion channel blockers, osmotic lysis – cell-based, P. falciparum Indochina, OD700, 2 h, primary screen (AID 1155).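 Also: lysis reports solute entry through the parasite surface anion channel PSAC.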 As to conditions: P. falciparum Indochina infected erythrocytes, higher = more signal, called active from +8 up or from −8 down.
The nature of test [5]: changes in parasitized red cell lysis, either direction – P. falciparum Indochina, OD700, 3 h, PSAC antagonist project, primary screen (AID 1156). As to conditions: P. falciparum-infected erythrocytes, osmotic lysis, higher = more signal, called active from +8 up or from −8 down.
Test [6] in a line: plasmodial surface anion channel blockers, osmotic lysis – cell-based, P. falciparum Indochina, OD700, 18 h, primary screen (AID 1157). As to conditions: P. falciparum Indochina infected erythrocytes, osmotic lysis OD700, 18 h; higher = more signal, called active from +8 up or from −8 down.
The nature of test [7]: S6 kinase pathway phospho-S6 level changes – cell-based, A549, cytoblot, luminescence, serum-stimulated, primary screen (AID 1158).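 Also: serum-stimulated A549 lung adenocarcinoma cells; signal is phosphorylated S6 detected by cytoblot immunostaining with HRP secondary.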 As to conditions: 5 h, higher = more signal.
In test [8] the target is NADPH oxidase 2 (Homo sapiens) (UniProt P04839). The test is described as follows: compounds shifting NOX2 Amplex Red fluorescence – cell-based, HEK293-NOX2, PMA-stimulated, NOX inhibitor project, primary screen (AID 1159). Also: test concentration not given here. Conditions: 45 min, higher = more signal, called active from +8 up or from −8 down.
Chain of NADPH oxidase 2 (Homo sapiens) (P04839 whole entry, looked up): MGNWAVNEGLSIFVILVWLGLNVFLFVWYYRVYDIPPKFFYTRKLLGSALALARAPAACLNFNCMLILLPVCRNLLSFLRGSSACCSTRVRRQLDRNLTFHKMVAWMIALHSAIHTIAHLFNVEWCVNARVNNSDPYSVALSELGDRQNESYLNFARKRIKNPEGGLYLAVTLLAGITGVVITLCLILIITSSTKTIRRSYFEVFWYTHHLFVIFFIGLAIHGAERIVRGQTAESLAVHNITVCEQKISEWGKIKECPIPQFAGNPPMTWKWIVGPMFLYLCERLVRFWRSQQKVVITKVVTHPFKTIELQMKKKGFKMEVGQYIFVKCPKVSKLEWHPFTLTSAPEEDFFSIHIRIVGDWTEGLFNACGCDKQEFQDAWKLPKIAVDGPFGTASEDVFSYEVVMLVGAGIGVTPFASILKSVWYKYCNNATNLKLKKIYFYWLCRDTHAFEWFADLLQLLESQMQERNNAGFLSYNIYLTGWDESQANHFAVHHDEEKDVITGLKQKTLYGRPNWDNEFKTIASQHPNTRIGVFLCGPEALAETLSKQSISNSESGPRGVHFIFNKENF
Test [9] has as its target NADPH oxidase 4 (Homo sapiens) (UniProt Q9NPH5). The test is described as follows: compounds shifting NOX4 Amplex Red fluorescence – cell-based, HEK293-NOX4, tetracycline-induced, NOX inhibitor project, primary screen (AID 1160). Conditions: HEK293-NOX4, Amplex Red H2O2 fluorescence, 45 min; higher = more signal, called active from +8 up or from −8 down.
The target of test [10] is NADPH oxidase 5 (Homo sapiens) (UniProt Q96PH1). The test is described as follows: compounds shifting NOX5 Amplex Red fluorescence – cell-based, HEK293-NOX5, NOX inhibitor project, primary screen (AID 1161). As to conditions: HEK293-NOX5, ionomycin, 45 min, higher = more signal.
Chain of NADPH oxidase 5 (Homo sapiens) (Q96PH1 whole entry, looked up): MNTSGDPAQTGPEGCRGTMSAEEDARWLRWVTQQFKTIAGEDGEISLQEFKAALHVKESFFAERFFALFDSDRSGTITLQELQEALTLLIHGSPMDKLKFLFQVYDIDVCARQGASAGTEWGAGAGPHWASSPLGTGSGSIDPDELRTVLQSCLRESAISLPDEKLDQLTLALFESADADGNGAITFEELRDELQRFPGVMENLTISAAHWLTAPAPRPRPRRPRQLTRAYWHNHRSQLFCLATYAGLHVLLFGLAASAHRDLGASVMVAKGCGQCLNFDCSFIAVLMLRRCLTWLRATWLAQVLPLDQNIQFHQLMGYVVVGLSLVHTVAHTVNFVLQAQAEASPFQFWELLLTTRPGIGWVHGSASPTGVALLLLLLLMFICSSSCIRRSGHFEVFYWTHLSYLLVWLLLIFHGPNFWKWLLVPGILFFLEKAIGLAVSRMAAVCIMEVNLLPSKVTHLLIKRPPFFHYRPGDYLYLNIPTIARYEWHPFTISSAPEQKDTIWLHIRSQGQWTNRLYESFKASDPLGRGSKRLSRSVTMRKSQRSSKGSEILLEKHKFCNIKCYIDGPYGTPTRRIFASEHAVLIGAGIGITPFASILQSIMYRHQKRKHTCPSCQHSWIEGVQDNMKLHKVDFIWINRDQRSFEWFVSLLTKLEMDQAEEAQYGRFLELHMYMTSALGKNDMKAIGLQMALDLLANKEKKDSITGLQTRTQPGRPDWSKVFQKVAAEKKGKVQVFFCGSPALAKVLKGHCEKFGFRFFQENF
A short description of test [11]: compound effects on lung adenocarcinoma cell viability – A549, calcein-AM fluorescence, 48 h, basal, profiling panel (AID 1162). Also: test concentration not given here. Conditions: higher = more signal.
Test [12] is described as follows: compound effects on differentiated 3T3-L1 adipocyte viability – cell-based, 3T3-L1 adipocytes, calcein-AM fluorescence, 48 h, basal, profiling panel (AID 1163). Also: test concentration not given here. As to conditions: 3T3-L1 adipocytes viability, higher = more signal.
Test [13] in a line: compound effects on hepatocellular carcinoma cell viability – HepG2, calcein-AM fluorescence, 48 h, basal, profiling panel (AID 1164). Also: test concentration not given here. Conditions: higher = more signal.
Test [14] is described as follows: compound effects on multiple myeloma cell viability – MM1S, calcein-AM fluorescence, 48 h, basal, profiling panel (AID 1165). Also: test concentration not given here. Conditions: higher = more signal.
A short description of test [15]: calcein-AM signal in unstimulated myeloma cells – cell-based, calcein-AM fluorescence, 48 h, PK04 Diversity Set, profiling panel (AID 1166).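 Also: cells grown under basal conditions without added stimulus; test concentration not given here.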 Conditions: RPMI8226 myeloma viability, higher = more signal.
The nature of test [16]: JC-1 mitochondrial signal, unstimulated HepG2 cells – cell-based, JC-1 fluorescence, 24 h, 100 nL compound, profiling panel (AID 1167). Also: test concentration not given here. As to conditions: HepG2 mitochondrial potential, higher = more signal.
Test [17] in a line: JC-1 mitochondrial signal, unstimulated adipocytes – cell-based, JC-1 fluorescence, 3T3-L1 adipocytes, 24 h, 100 nL compound, profiling panel (AID 1168). Also: test concentration not given here. Conditions: JC-1 mitochondrial fluorescence, higher = more signal, called active from +8 up or from −8 down.
The nature of test [18]: JC-1 mitochondrial signal, unstimulated myeloma cells – cell-based, JC-1 fluorescence, RPMI8226, 24 h, 100 nL compound, profiling panel (AID 1169). Also: test concentration not given here. As to conditions: JC-1 mitochondrial potential fluorescence, higher = more signal.
Test [19] can be described thus: JC-1 mitochondrial signal, unstimulated MM1S myeloma – cell-based, JC-1 fluorescence, 24 h, 100 nL compound, profiling panel (AID 1170). Also: test concentration not given here. As to conditions: MM1S mitochondrial potential, higher = more signal.
A short description of test [20]: resazurin metabolic signal in A549 cells – cell-based, resazurin fluorescence, 24 h, PK04 Diversity Set, profiling panel (AID 1171). Also: test concentration not given here. As to conditions: A549 viability, higher = more signal, called active from +8 up or from −8 down. A general note: Resazurin is reduced to fluorescent resorufin, in cell work by metabolically active cells.

Chain of NADPH oxidase 4 (Homo sapiens) (Q9NPH5 whole entry, looked up): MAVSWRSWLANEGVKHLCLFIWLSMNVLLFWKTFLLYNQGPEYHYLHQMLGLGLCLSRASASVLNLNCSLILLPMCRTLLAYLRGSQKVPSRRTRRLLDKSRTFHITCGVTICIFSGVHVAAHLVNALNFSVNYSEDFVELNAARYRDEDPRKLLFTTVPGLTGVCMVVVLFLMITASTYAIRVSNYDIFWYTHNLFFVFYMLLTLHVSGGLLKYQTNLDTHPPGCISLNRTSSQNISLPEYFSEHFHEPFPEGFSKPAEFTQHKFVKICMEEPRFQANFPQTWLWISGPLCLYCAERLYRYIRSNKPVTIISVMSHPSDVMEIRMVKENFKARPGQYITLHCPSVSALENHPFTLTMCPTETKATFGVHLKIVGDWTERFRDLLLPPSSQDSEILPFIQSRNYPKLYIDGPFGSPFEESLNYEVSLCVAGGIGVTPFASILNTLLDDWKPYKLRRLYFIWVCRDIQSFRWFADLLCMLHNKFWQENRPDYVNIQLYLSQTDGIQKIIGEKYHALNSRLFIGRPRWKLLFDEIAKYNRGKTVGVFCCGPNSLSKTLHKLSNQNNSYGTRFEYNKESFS

In the case of `C[C@@H]1C=CCC(=O)OC[C@H](C)C(=O)OC[C@H]2O[C@H]1C=C[C@H]2O`, the z-score is 0.0366 (inactive) in [1]; 1.17 (inactive) in test [3]; 0.714 (inactive) in [4]; 0.0284 (inactive) in [5]; 0.254 (inactive) in [6]; 1.68 in test [7]. Besides, the z-score in test [8] is -0.648 (inactive); in test [9], -2.12 (inactive); in [10] it was -0.384; in test [11], 0.145; in test [12] it was -0.261; in [13] it was -0.139. The z-score in test [14] is -1.42; in test [15], -0.595; in test [16], 0.482; in test [17], 0.36 (inactive); in test [18] it was -0.103; in test [19], -0.314. For the same compound, in test [20], the z-score was 0.172 (inactive). Besides, in test [2], the composite z-score is -0.15.
As for `COC(=O)CC1OC1[C@H](C)[C@@H](OC)C(C)C` (stereo not given in full), the z-score in test [1] was 0.547 (inactive); in [3], 2.66 (inactive); in test [4], -0.0353 (inactive); in test [5], -0.324 (inactive); in test [6], -0.146 (inactive); in [7] it was 0.0023. The z-score is -1.33 (inactive) in [8]; -1.67 (inactive) in test [9]; -1.45 in [10]; 0.285 in test [11]; 0.0498 in test [12]; 1.66 in test [13]. In addition, the z-score is -3.45 in test [14]; 0.045 in test [15]; 1.74 in [16]; 0.269 (inactive) in test [17]; 0.666 in test [18]; -0.796 in test [19]. The z-score in test [20] was -0.292 (inactive). The compound further came in with a composite z-score in test [2] of -0.0186.
Consider `CC(=O)OC[C@H]1O[C@H](CCON=C(C)CCN2CCc3nc(-c4ccccc4)c(-c4ccccc4)cc3C2)C=C[C@@H]1OC(C)=O`, for which the z-score in test [1] is -0.132 (inactive); in test [3], 2.65 (inactive); in [4], 0.452 (inactive); in [5], 0.676 (inactive); in test [6] it was 0.148 (inactive); in test [7], -0.166. Moreover, the z-score in [8] was -2.87 (inactive); in test [9], -0.455 (inactive); in test [10], -2.78; in test [11] it was 0.396; in test [12] it was 0.235; in test [13] it was 0.2. The z-score was -2.16 in test [14]; 0.091 in test [15]; -0.273 in test [16]; -1.4 (inactive) in [17]; 0.168 in test [18]; -0.594 in test [19]. Besides, the z-score in test [20] is 0.783 (inactive). This compound had a composite z-score in [2] of 0.0446.
Regarding `O=C1O[C@@H](c2ccccc2)[C@@H](c2ccccc2)N2[C@@H](c3ccc(OCCO)cc3)[C@]3(C(=O)Nc4ccc(C#CCCO)cc43)[C@@H](C(=O)N3CCCCCCC3)[C@H]12`, the z-score was 0.974 (inactive) in test [1]; 4.33 (inactive) in test [3]; 1.27 (inactive) in test [4]; 0.526 (inactive) in [5]; 0.737 (inactive) in [6]; -0.178 in [7]. Besides, the z-score in test [8] is 1.6 (inactive); in test [9], 0.824 (inactive); in test [10], 1.08; in test [11] it was 0.819; in [12], 1.02; in [13] it was 0.874. In addition, the z-score is 0.206 in test [14]; 0.269 in test [15]; 0.523 in test [16]; -0.564 (inactive) in test [17]; -0.974 in [18]; -0.399 in test [19]. In addition, the z-score in test [20] is 0.932 (inactive). The composite z-score in test [2] was determined as 2.79.
As to `CN1C(=O)[C@@]2(CCC(=O)OC(C)(C)C)N=C(c3ccc(OCCCO)cc3)O[C@H]2c2ccccc21`, the z-score was 1.02 (inactive) in test [1]; 30.8 (active) in test [3]; 26.6 (active) in test [4]; 1.7 (inactive) in test [5]; 1.11 (inactive) in [6]; 1.09 in test [7]. The z-score is -2.05 (inactive) in test [8]; 0.112 (inactive) in [9]; -1.43 in [10]; 0.575 in test [11]; 1.36 in test [12]; -0.614 in test [13]. Besides, the z-score in test [14] was -1.85; in [15], -3.45; in test [16], 0.543; in test [17], -0.207 (inactive); in [18], -1.18; in test [19], -0.696. In addition, the z-score in test [20] was -0.54 (inactive). For the same compound, the composite z-score in test [2] came out at 0.0959.
Take `CCOC(=O)[C@H](Cc1ccccc1)NC(=O)CCC1CC(OC(=O)NCc2ccc3c(c2)OCO3)CC2(CCCC(COC(=O)NCc3cccc(C(F)(F)F)c3)O2)O1` (stereo not given in full): the z-score in [1] is -0.667 (inactive); in test [3], -0.272 (inactive); in test [4], -1.05 (inactive); in [5], -0.106 (inactive); in [6], -1.37 (inactive); in [7] it was 2.74. The z-score in test [8] is -0.661 (inactive); in test [9] it was -1.35 (inactive); in test [10], -0.999; in test [11], 0.46; in [12], 1.24; in test [13], -0.526. Moreover, the z-score is 0.706 in test [14]; -2.18 in test [15]; 2.06 in test [16]; -0.56 (inactive) in test [17]; 0.918 in [18]; -0.622 in test [19]. In addition, the z-score in test [20] is -0.0224 (inactive). In [2], the composite z-score came to 0.138.
As for `CCOC(=O)[C@H](CC(C)C)NC(=O)CCC1CC(OC(=O)NCCc2ccc(F)cc2)CC2(CCCC(COC(=O)NCc3ccccc3)O2)O1` (stereo not given in full), the z-score is -1.06 (inactive) in test [1]; 3.44 (inactive) in test [3]; -1.22 (inactive) in [4]; 1.39 (inactive) in [5]; -1.42 (inactive) in test [6]; 1.78 in [7]. The z-score was -0.945 (inactive) in test [8]; -0.797 (inactive) in [9]; -2.24 in test [10]; -0.138 in test [11]; 0.0596 in test [12]; -3.35 in test [13]. For the same compound, the z-score in test [14] is -3.45; in [15] it was -3.81; in test [16] it was -2.07; in [17], 0.154 (inactive); in [18], -0.165; in test [19], -1.45. Moreover, the z-score in test [20] was 0.29 (inactive). This compound also gave a composite z-score in test [2] of 0.0536.
Regarding `O=C1[C@H]2[C@H]3[C@H](O)[C@H](O)CC(=NO[C@@H]4O[C@H](CO)[C@@H](O)[C@H](O)[C@H]4O)[C@H]3CC[C@H]2C(=O)N1Cc1ccccc1`, the z-score in [1] was -0.906 (inactive); in [3], 5.53 (inactive); in test [4], 0.117 (inactive); in [5], -0.19 (inactive); in test [6], -0.801 (inactive); in [7] it was 0.705. The z-score in test [8] was -2.63 (inactive); in test [9], 0.587 (inactive); in test [10] it was 0.353; in [11], -0.0916; in test [12] it was -0.0474; in test [13] it was -0.571. The z-score in test [14] was 0.713; in test [15], -0.716; in test [16], 0.616; in test [17], -0.0221 (inactive); in test [18], 0.42; in test [19], -0.755. In test [20], the z-score was 0.623 (inactive). The compound further returned a composite z-score in test [2] of 0.0068.
